# The sample as a whole holds a higher share of the strongest signals than the screen did.
# Columns and labels:
# Assay in all cases: glycan array binding signal (z-score within array); higher = stronger binding
# Conditions in all cases: glycan notation: IUPAC condensed, linker removed
# [1] = biological target: Fuc(a1-2)Gal(b1-3)GalNAc(a1-3)[Fuc(a1-2)]Gal(b1-4)GlcNAc
# How it was run: (§1)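 From the Consortium for Functional Glycomics database, 3228 arrays were curated, keeping only those whose protein sequence was available. Binding is given as a within-array Z-score averaged across arrays sharing a protein sequence and across linkers. Negative Z-scores can be read as non-binding.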
# [2] = biological target: Fuc(a1-2)Gal(b1-3)GalNAc(b1-3)Gal(a1-4)Gal(b1-4)Glc
# How it was run: as §1
# [3] = biological target: Fuc(a1-2)Gal(b1-3)GalNAc(b1-4)[Neu5Ac(a2-3)]Gal(b1-4)Glc
# How it was run: as §1
# [4] = biological target: Fuc(a1-2)Gal(b1-3)GlcNAc(b1-3)[Fuc(a1-2)Gal(b1-3)GlcNAc(b1-6)]GalNAc
# How it was run: as §1
# [5] = biological target: Fuc(a1-2)Gal(b1-4)Glc6S
# How it was run: as §1
# [6] = biological target: Fuc(a1-2)Gal6S(b1-4)Glc
# How it was run: as §1
# [7] = biological target: Fuc(a1-2)[Gal(a1-3)]Gal(b1-3)GalNAc
# How it was run: as §1
# [8] = biological target: Fuc(a1-2)[Gal(a1-3)]Gal(b1-4)GlcNAc(b1-3)[Fuc(a1-2)[Gal(a1-3)]Gal(b1-4)GlcNAc(b1-6)]GalNAc
# How it was run: as §1
# [9] = biological target: Fuc(a1-2)[Gal(a1-4)]Gal(b1-4)GlcNAc
# How it was run: as §1
# [10] = biological target: Fuc(a1-2)[GalNAc(a1-3)]Gal(b1-4)GlcNAc(b1-2)Man(a1-3)[Fuc(a1-2)[GalNAc(a1-3)]Gal(b1-4)GlcNAc(b1-2)Man(a1-6)]Man(b1-4)GlcNAc(b1-4)GlcNAc
# How it was run: as §1
# [11] = biological target: Fuc(a1-2)[GalNAc(a1-3)]Gal(b1-4)GlcNAc(b1-3)Gal(b1-4)GlcNAc(b1-3)Gal(b1-4)GlcNAc
# How it was run: as §1
# [12] = biological target: Gal(a1-3)[Gal(a1-4)]Gal(b1-4)GlcNAc
# How it was run: as §1
# [13] = biological target: Gal(b1-3)GlcNAc(a1-6)Gal(b1-4)GlcNAc
# How it was run: as §1
# [14] = biological target: Gal(b1-3)GlcNAc6S
# How it was run: as §1
# [15] = biological target: Gal(b1-3)[Neu5Ac(a2-6)]GlcNAc(b1-4)Gal(b1-4)Glc
# How it was run: as §1
# [16] = biological target: Gal(b1-3)[Neu5Ac(b2-6)]GalNAc
# How it was run: as §1
# [17] = biological target: Gal(b1-4)Glc6S
# How it was run: as §1
# [18] = biological target: Gal(b1-4)GlcNAc(b1-2)Man(a1-3)Man(b1-4)GlcNAc(b1-4)GlcNAc
# How it was run: as §1
# [19] = biological target: Gal(b1-4)GlcNAc(b1-2)[Gal(b1-4)GlcNAc(b1-6)]Man(a1-6)[Gal(b1-4)GlcNAc(b1-2)Man(a1-3)]Man(b1-4)GlcNAc(b1-4)[Fuc(a1-6)]GlcNAc
# How it was run: as §1
# [20] = biological target: Gal(b1-4)GlcNAc(b1-2)[Gal(b1-4)GlcNAc(b1-6)]Man(a1-6)[GlcNAc(b1-4)][Gal(b1-4)GlcNAc(b1-2)Man(a1-3)]Man(b1-4)GlcNAc(b1-4)GlcNAc
# How it was run: as §1
# [21] = biological target: Gal(b1-4)GlcNAc(b1-3)Gal(b1-4)GlcNAc(b1-3)[Gal(b1-4)GlcNAc(b1-3)Gal(b1-4)GlcNAc(b1-6)]GalNAc
# How it was run: as §1
# [22] = biological target: Gal(b1-4)GlcNAc(b1-3)Gal(b1-4)GlcNAc(b1-6)[Gal(b1-3)]GalNAc
# How it was run: as §1
# [23] = biological target: Gal(b1-4)GlcNAc(b1-3)GalNAc
# How it was run: as §1
# [24] = biological target: Gal6S(b1-4)Glc6S
# How it was run: as §1
# [25] = biological target: GalNAc(b1-4)GlcNAc
# How it was run: as §1
# [26] = biological target: Glc(b1-4)Glc
# How it was run: as §1
# [27] = biological target: GlcNAc(a1-4)Gal(b1-3)GlcNAc
# How it was run: as §1
# [28] = biological target: GlcNAc(b1-2)[GlcNAc(b1-6)]Man(a1-6)[GlcNAc(b1-4)][GlcNAc(b1-2)Man(a1-3)]Man(b1-4)GlcNAc(b1-4)GlcNAc
# How it was run: as §1
# [29] = biological target: GlcNAc(b1-3)Gal(b1-4)GlcNAc(b1-6)[Gal(b1-3)]GalNAc
# How it was run: as §1
# [30] = biological target: GlcNAc(b1-3)[GlcNAc(b1-6)]Gal(b1-4)GlcNAc
# How it was run: as §1
# [31] = biological target: Kdn(a2-3)Gal(b1-3)GalNAc
# How it was run: as §1
# [32] = biological target: Man(a1-2)Man(a1-3)Man
# How it was run: as §1
# [33] = biological target: Man(a1-2)Man(a1-3)[Man(a1-6)]Man(a1-6)[Man(a1-2)Man(a1-3)]Man(b1-4)GlcNAc(b1-4)GlcNAc
# How it was run: as §1
# [34] = biological target: Man(a1-3)[Man(a1-6)]Man(a1-6)[Man(a1-3)]Man
# How it was run: as §1
# [35] = biological target: Neu5Ac(a2-3)Gal(b1-3)GlcNAc
# How it was run: as §1
# [36] = biological target: Neu5Ac(a2-3)Gal(b1-3)GlcNAc(b1-3)Gal(b1-4)GlcNAc
# How it was run: as §1
# [37] = biological target: Neu5Ac(a2-3)Gal(b1-3)GlcNAc(b1-6)GalNAc
# How it was run: as §1
# [38] = biological target: Neu5Ac(a2-3)Gal(b1-4)GlcNAc(b1-2)Man(a1-3)[Neu5Ac(a2-6)Gal(b1-4)GlcNAc(b1-2)Man(a1-6)]Man(b1-4)GlcNAc(b1-4)GlcNAc
# How it was run: as §1
# [39] = biological target: Neu5Ac(a2-3)Gal(b1-4)GlcNAc(b1-2)[Neu5Ac(a2-3)Gal(b1-4)GlcNAc(b1-6)]Man(a1-6)[Neu5Ac(a2-3)Gal(b1-4)GlcNAc(b1-2)Man(a1-3)]Man(b1-4)GlcNAc(b1-4)GlcNAc
# How it was run: as §1
# [40] = biological target: Neu5Ac(a2-3)Gal(b1-4)[Fuc(a1-3)]GlcNAc(b1-3)Gal(b1-4)[Fuc(a1-3)]GlcNAc(b1-3)Gal(b1-4)[Fuc(a1-3)]GlcNAc
# How it was run: as §1
# [41] = biological target: Neu5Ac(a2-3)Gal(b1-4)[Fuc(a1-3)]GlcNAc(b1-3)GalNAc
# How it was run: as §1
# [42] = biological target: Neu5Ac(a2-3)Gal(b1-4)[Fuc(a1-3)]GlcNAc(b1-6)[Neu5Ac(a2-3)Gal(b1-3)]GalNAc
# How it was run: as §1
# [43] = biological target: Neu5Ac(a2-3)Gal6S(b1-4)GlcNAc
# How it was run: as §1
# [44] = biological target: Neu5Ac(a2-3)GalNAc
# How it was run: as §1
# [45] = biological target: Neu5Ac(a2-3)[GalNAc(b1-4)]Gal(b1-4)Glc
# How it was run: as §1
# [46] = biological target: Neu5Ac(a2-6)Gal(b1-4)GlcNAc
# How it was run: as §1
# [47] = biological target: Neu5Ac(a2-6)Gal(b1-4)GlcNAc(b1-2)Man
# How it was run: as §1
# [48] = biological target: Neu5Ac(a2-6)Gal(b1-4)GlcNAc(b1-2)[Neu5Ac(a2-6)Gal(b1-4)GlcNAc(b1-4)]Man(a1-3)[GlcNAc(b1-4)][Neu5Ac(a2-6)Gal(b1-4)GlcNAc(b1-2)[Neu5Ac(a2-6)Gal(b1-4)GlcNAc(b1-6)]Man(a1-6)]Man(b1-4)GlcNAc(b1-4)GlcNAc
# How it was run: as §1
# [49] = biological target: Neu5Ac(a2-6)Gal(b1-4)GlcNAc(b1-3)Gal(b1-4)GlcNAc(b1-3)[Neu5Ac(a2-6)Gal(b1-4)GlcNAc(b1-3)Gal(b1-4)GlcNAc(b1-6)]GalNAc
# How it was run: as §1
# [50] = biological target: Neu5Ac(a2-6)Gal(b1-4)GlcNAc(b1-6)GalNAc
# How it was run: as §1
# [51] = biological target: Neu5Ac(a2-6)Gal(b1-4)GlcNAc(b1-6)[Gal(b1-3)GlcNAc(b1-3)]Gal(b1-4)Glc
# How it was run: as §1
# [52] = biological target: Neu5Ac(a2-6)GlcNAc(b1-4)GlcNAc
# How it was run: as §1
# [53] = biological target: Neu5Ac(a2-8)Neu5Ac(a2-8)Neu5Ac(a2-3)[GalNAc(b1-4)]Gal(b1-4)Glc
# How it was run: as §1
# [54] = biological target: Neu5Ac(a2-8)Neu5Gc(a2-3)Gal(b1-4)GlcNAc
# How it was run: as §1
# [55] = biological target: Neu5Gc(a2-6)GalNAc
# How it was run: as §1
binder,measurement,setting,value
PX14404-bvu-534-26-534 (Bacteroides vulgatus) (protein) EDPRGKLTPENFFSTQDELNMSIYALYQKVNLSQVYTNMQLPQWQGDDITTNPGSNKQPAAEMDKFAAANNNKGVKDAWNMHYAIVKAANLIIQGASKTPTTQDEINIALGQAKFWRAYAYFTLVRLWGPLPMNLDNVNDDYTKPLSPVEEVYGHIVQDLTEAEAVLPTGYSGSPRFLNGVNVYVTRQAAKSTLAAVYMAMAGWPMNKTEYYAKAAEKAKEVIEGVNRGEYEYKLDKDYKDVYAMSNNYNNETVLGINYSPFVDWAQDSELTSCNQFESLGGWGDAWGEIRFWKEFPDGPRKDATYDPKIRLKDGTLVDWWELKEDGTPVVPEHHPMFSIFSVNWDPASKVNTSAPYDYTKPASQNMCNDHRHRIIRYSEVLLWYAEAKARTGQTDELAFKCLNDVRERAGLEPLTGLSADDLAEAAYKEHGWEVAGYWVALVTRRADQFRMNRLKDTFKERAENTAVEVADGILVKESVEYTNRTWSDNLMYLPYPDMDSQKNPNLVR,glycan array binding signal (z-score),[1],-0.799
same,glycan array binding signal (z-score),[2],0.314
same,glycan array binding signal (z-score),[3],-0.348
same,glycan array binding signal (z-score),[4],2.03
same,glycan array binding signal (z-score),[5],2.24
same,glycan array binding signal (z-score),[6],2.73
same,glycan array binding signal (z-score),[7],0.15
same,glycan array binding signal (z-score),[8],0.311
same,glycan array binding signal (z-score),[9],0.074
same,glycan array binding signal (z-score),[10],0.042
same,glycan array binding signal (z-score),[11],-0.561
same,glycan array binding signal (z-score),[12],3.57
same,glycan array binding signal (z-score),[13],-0.215
same,glycan array binding signal (z-score),[14],-0.497
same,glycan array binding signal (z-score),[15],0.099
same,glycan array binding signal (z-score),[16],-1.21
same,glycan array binding signal (z-score),[17],0.084
same,glycan array binding signal (z-score),[18],-0.296
same,glycan array binding signal (z-score),[19],-0.583
same,glycan array binding signal (z-score),[20],-0.45
same,glycan array binding signal (z-score),[21],-0.105
same,glycan array binding signal (z-score),[22],4.7
same,glycan array binding signal (z-score),[23],-0.885
same,glycan array binding signal (z-score),[24],3.4
same,glycan array binding signal (z-score),[25],-0.29
same,glycan array binding signal (z-score),[26],-0.903
same,glycan array binding signal (z-score),[27],0.178
same,glycan array binding signal (z-score),[28],-1.21
same,glycan array binding signal (z-score),[29],-0.575
same,glycan array binding signal (z-score),[30],-0.97
same,glycan array binding signal (z-score),[31],1.92
same,glycan array binding signal (z-score),[32],1.24
same,glycan array binding signal (z-score),[33],-0.161
same,glycan array binding signal (z-score),[34],2.67
same,glycan array binding signal (z-score),[35],0.177
same,glycan array binding signal (z-score),[36],-0.891
same,glycan array binding signal (z-score),[37],-0.09
same,glycan array binding signal (z-score),[38],0.576
same,glycan array binding signal (z-score),[39],-0.695
same,glycan array binding signal (z-score),[40],0.228
same,glycan array binding signal (z-score),[41],0.921
same,glycan array binding signal (z-score),[42],3.23
same,glycan array binding signal (z-score),[43],0.553
same,glycan array binding signal (z-score),[44],0.608
same,glycan array binding signal (z-score),[45],-1.43
same,glycan array binding signal (z-score),[46],0.634
same,glycan array binding signal (z-score),[47],-0.24
same,glycan array binding signal (z-score),[48],-0.206
same,glycan array binding signal (z-score),[49],0.075
same,glycan array binding signal (z-score),[50],0.144
same,glycan array binding signal (z-score),[51],-1.1
same,glycan array binding signal (z-score),[52],-0.51
same,glycan array binding signal (z-score),[53],0.28
same,glycan array binding signal (z-score),[54],12.9
same,glycan array binding signal (z-score),[55],1.92

# From the supplement of paper PMC8728848
